Results filed as inconclusive are left out. Calls of active or inactive are those of the source.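 Rule for the calls: active = every repeat run fits a falling-signal curve with half-maximal potency within ten times top tested dose; inconclusive = runs disagree, or flat moderate drop, or poor fit; inactive = every run inactive, including signal moving upward.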
Experiment: inhibition of ADP-Glo detection reagents, dose response, artefact control for CDK5 inhibitor project, biochemical, luminescence, cherry-picked samples, set 2 (AID 504546)
Settings: ADP-Glo detection reagent counter screen, 5 uM ADP; series mostly up to 30 µM

Compound	outcome
N#Cc1cn(C2OC(CO)C(O)C2O)c2ncnc(N)c12 (stereo not drawn)	inactive
Nc1ncnc2c1ccn2[C@@H]1O[C@H](CO)[C@@H](O)[C@H]1O	inactive
NC(=O)c1cn(C2OC(CO)C(O)C2O)c2ncnc(N)c12 (stereo not drawn)	inactive
NC(=O)c1c(Br)n(C2OC(CO)C(O)C2O)c2ncnc(N)c12 (stereo not drawn)	inactive
N#Cc1c(Br)n(C2OC(CO)C(O)C2O)c2ncnc(N)c12 (stereo not drawn)	inactive
COc1cc2c(ccc3c4cc(OC)c(OC)cc4c[n+](C)c23)cc1O	inactive
Nc1ccc(CC2=NCCN2)cc1	inactive
O=C1Nc2ccccc2/C1=C/c1cnc[nH]1	inactive

Reference: PubChem BioAssay AID504546 (Broad Institute, 2011)
